Measurements from PMC11006913.
Positions count from the first letter of the chain named.

Key:
Assay in all cases: PBM; 200 nM protein, PBS
Conditions in all cases: dsDNA, one strand shown
ALX3 [1] = target: ALX3 (Homo sapiens, UniProt O95076 139-225, N203Q)
ALX3 [2] = target: ALX3 (Homo sapiens, UniProt O95076 139-225)
ALX3 [3] = target: ALX3 (Homo sapiens, UniProt O95076 139-225, L168Q)
ALX3 [4] = target: ALX3 (Homo sapiens, UniProt O95076 139-225, L168V)
ALX3 [5] = target: ALX3 (Homo sapiens, UniProt O95076 139-225, N203S)
VAX1 [6] = target: VAX1 (Homo sapiens, UniProt Q5SQQ9 86-172)
VAX1 [7] = target: VAX1 (Homo sapiens, UniProt Q5SQQ9 86-172, T142I)
VAX1 [8] = target: VAX1 (Homo sapiens, UniProt Q5SQQ9 86-172, K157R)
PAX4 [9] = target: T1, PAX4 (Homo sapiens, UniProt O43316 9-242, F177V)
T1 sequence: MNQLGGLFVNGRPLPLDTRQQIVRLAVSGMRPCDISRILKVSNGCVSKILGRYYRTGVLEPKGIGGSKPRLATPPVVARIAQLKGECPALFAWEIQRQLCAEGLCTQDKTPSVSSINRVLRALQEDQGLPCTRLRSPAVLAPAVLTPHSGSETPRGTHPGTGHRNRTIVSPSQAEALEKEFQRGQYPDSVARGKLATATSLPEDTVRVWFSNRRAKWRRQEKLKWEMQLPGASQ

PAX4 [10] = target: T2, PAX4 (Homo sapiens, UniProt O43316 9-242, R227W)
T2 sequence: T1 sequence with V169F, R219W

NKX2-6 [11] = target: T3, NKX2-6 (Homo sapiens, UniProt A6NCS4 118-204)
T3 sequence: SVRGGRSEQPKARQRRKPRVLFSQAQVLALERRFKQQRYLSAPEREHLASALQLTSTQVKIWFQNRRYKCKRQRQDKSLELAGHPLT

NKX2-6 [12] = target: T4, NKX2-6 (Homo sapiens, UniProt A6NCS4 118-204, F151L)
T4 sequence: T3 sequence with F34L

Sequence of ALX3 (Homo sapiens, UniProt O95076 139-225, L168V) (O95076 139-225 L168V): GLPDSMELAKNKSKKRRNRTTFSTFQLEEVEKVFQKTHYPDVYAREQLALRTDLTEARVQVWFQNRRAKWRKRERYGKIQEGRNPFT
Sequence of ALX3 (Homo sapiens, UniProt O95076 139-225, L168Q) (O95076 139-225 L168Q): as the sequence (O95076 139-225 L168V) above, with V30Q counted along it
Sequence of ALX3 (Homo sapiens, UniProt O95076 139-225, N203S) (O95076 139-225 N203S): as the sequence (O95076 139-225 L168V) above, with V30L, N65S counted along it
Sequence of ALX3 (Homo sapiens, UniProt O95076 139-225, N203Q) (O95076 139-225 N203Q): as the sequence (O95076 139-225 L168V) above, with V30L, N65Q counted along it
Sequence of ALX3 (Homo sapiens, UniProt O95076 139-225) (O95076 139-225): as the sequence (O95076 139-225 L168V) above, with V30L counted along it
Sequence of VAX1 (Homo sapiens, UniProt Q5SQQ9 86-172, T142I) (Q5SQQ9 86-172 T142I): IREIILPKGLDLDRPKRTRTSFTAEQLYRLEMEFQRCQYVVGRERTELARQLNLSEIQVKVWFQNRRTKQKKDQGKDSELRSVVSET
Sequence of VAX1 (Homo sapiens, UniProt Q5SQQ9 86-172) (Q5SQQ9 86-172): as the sequence (Q5SQQ9 86-172 T142I) above, with I57T counted along it
Sequence of VAX1 (Homo sapiens, UniProt Q5SQQ9 86-172, K157R) (Q5SQQ9 86-172 K157R): as the sequence (Q5SQQ9 86-172 T142I) above, with I57T, K72R counted along it

ACCAGCGG was tested, and the binding signal (ALX3 [1]) was 7.79 upbm affinity estimate (log intensity, higher = more binding, comparable within an allelic series), the binding signal (ALX3 [2]) was 7.56 upbm affinity estimate (log intensity, higher = more binding, comparable within an allelic series) and the binding signal (ALX3 [3]) was 7.79 upbm affinity estimate (log intensity, higher = more binding, comparable within an allelic series). For the same sequence, the binding signal (ALX3 [4]) was 7.78 upbm affinity estimate (log intensity, higher = more binding, comparable within an allelic series) and the binding signal (ALX3 [5]) was 7.78 upbm affinity estimate (log intensity, higher = more binding, comparable within an allelic series).

For GCTCTGCC, the binding signal (ALX3 [1]) was 7.7 upbm affinity estimate (log intensity, higher = more binding, comparable within an allelic series), the binding signal (ALX3 [2]) was 7.55 upbm affinity estimate (log intensity, higher = more binding, comparable within an allelic series) and the binding signal (VAX1 [6]) was 7.01 upbm affinity estimate (log intensity, higher = more binding, comparable within an allelic series). For the same sequence, the binding signal (ALX3 [3]) was 7.72 upbm affinity estimate (log intensity, higher = more binding, comparable within an allelic series), the binding signal (ALX3 [4]) was 7.75 upbm affinity estimate (log intensity, higher = more binding, comparable within an allelic series) and the binding signal (VAX1 [7]) was 7.19 upbm affinity estimate (log intensity, higher = more binding, comparable within an allelic series). The binding signal (ALX3 [5]) was 7.71 upbm affinity estimate (log intensity, higher = more binding, comparable within an allelic series) and the binding signal (VAX1 [8]) was 7.08 upbm affinity estimate (log intensity, higher = more binding, comparable within an allelic series).

With ATATAATA the binding signal (ALX3 [1]) was 8.64 upbm affinity estimate (log intensity, higher = more binding, comparable within an allelic series), the binding signal (PAX4 [9]) was 10.8 upbm affinity estimate (log intensity, higher = more binding, comparable within an allelic series) and the binding signal (PAX4 [10]) was 10.9 upbm affinity estimate (log intensity, higher = more binding, comparable within an allelic series). For the same sequence, the binding signal (ALX3 [5]) was 8.68 upbm affinity estimate (log intensity, higher = more binding, comparable within an allelic series).

With AATTGTCC the binding signal (ALX3 [1]) was 8.15 upbm affinity estimate (log intensity, higher = more binding, comparable within an allelic series), the binding signal (NKX2-6 [11]) was 11.4 upbm affinity estimate (log intensity, higher = more binding, comparable within an allelic series) and the binding signal (ALX3 [2]) was 10.1 upbm affinity estimate (log intensity, higher = more binding, comparable within an allelic series). The binding signal (NKX2-6 [12]) was 9.84 upbm affinity estimate (log intensity, higher = more binding, comparable within an allelic series) and the binding signal (ALX3 [5]) was 8.23 upbm affinity estimate (log intensity, higher = more binding, comparable within an allelic series).

In the case of ACCCGGGT, the binding signal (ALX3 [1]) is reported as 7.83 upbm affinity estimate (log intensity, higher = more binding, comparable within an allelic series), the binding signal (ALX3 [2]) is reported as 8.06 upbm affinity estimate (log intensity, higher = more binding, comparable within an allelic series) and the binding signal (ALX3 [3]) is reported as 8.02 upbm affinity estimate (log intensity, higher = more binding, comparable within an allelic series). For the same sequence, the binding signal (ALX3 [4]) was 7.92 upbm affinity estimate (log intensity, higher = more binding, comparable within an allelic series) and the binding signal (ALX3 [5]) was 7.9 upbm affinity estimate (log intensity, higher = more binding, comparable within an allelic series).

In the case of ATTTACGG, the binding signal (ALX3 [1]) is reported as 8.3 upbm affinity estimate (log intensity, higher = more binding, comparable within an allelic series) and the binding signal (ALX3 [2]) is reported as 10.1 upbm affinity estimate (log intensity, higher = more binding, comparable within an allelic series).

With GGCAGTTA the binding signal (ALX3 [1]) was 8.06 upbm affinity estimate (log intensity, higher = more binding, comparable within an allelic series), the binding signal (ALX3 [2]) was 9.02 upbm affinity estimate (log intensity, higher = more binding, comparable within an allelic series) and the binding signal (ALX3 [3]) was 8.19 upbm affinity estimate (log intensity, higher = more binding, comparable within an allelic series). For the same sequence, the binding signal (ALX3 [4]) was 8.14 upbm affinity estimate (log intensity, higher = more binding, comparable within an allelic series) and the binding signal (ALX3 [5]) was 8.16 upbm affinity estimate (log intensity, higher = more binding, comparable within an allelic series).

AGGCACGC was tested, and the binding signal (ALX3 [1]) was 7.63 upbm affinity estimate (log intensity, higher = more binding, comparable within an allelic series), the binding signal (ALX3 [2]) was 7.78 upbm affinity estimate (log intensity, higher = more binding, comparable within an allelic series) and the binding signal (ALX3 [3]) was 7.71 upbm affinity estimate (log intensity, higher = more binding, comparable within an allelic series). For the same sequence, the binding signal (ALX3 [4]) was 7.61 upbm affinity estimate (log intensity, higher = more binding, comparable within an allelic series) and the binding signal (ALX3 [5]) was 7.64 upbm affinity estimate (log intensity, higher = more binding, comparable within an allelic series).

CCTAACAG was tested, and the binding signal (ALX3 [1]) was 8.02 upbm affinity estimate (log intensity, higher = more binding, comparable within an allelic series), the binding signal (ALX3 [2]) was 8.92 upbm affinity estimate (log intensity, higher = more binding, comparable within an allelic series) and the binding signal (ALX3 [3]) was 8.23 upbm affinity estimate (log intensity, higher = more binding, comparable within an allelic series). The binding signal (ALX3 [4]) was 8.19 upbm affinity estimate (log intensity, higher = more binding, comparable within an allelic series) and the binding signal (ALX3 [5]) was 8.09 upbm affinity estimate (log intensity, higher = more binding, comparable within an allelic series).

In the case of AATATTCG, the binding signal (ALX3 [1]) is reported as 8.28 upbm affinity estimate (log intensity, higher = more binding, comparable within an allelic series) and the binding signal (ALX3 [2]) is reported as 9.33 upbm affinity estimate (log intensity, higher = more binding, comparable within an allelic series).

For CAGTTACG, the binding signal (ALX3 [1]) was 8 upbm affinity estimate (log intensity, higher = more binding, comparable within an allelic series), the binding signal (ALX3 [2]) was 8.89 upbm affinity estimate (log intensity, higher = more binding, comparable within an allelic series) and the binding signal (ALX3 [3]) was 8.09 upbm affinity estimate (log intensity, higher = more binding, comparable within an allelic series). For the same sequence, the binding signal (ALX3 [4]) was 8.1 upbm affinity estimate (log intensity, higher = more binding, comparable within an allelic series) and the binding signal (ALX3 [5]) was 8.08 upbm affinity estimate (log intensity, higher = more binding, comparable within an allelic series).

In the case of CAGTCGCA, the binding signal (ALX3 [1]) is reported as 7.8 upbm affinity estimate (log intensity, higher = more binding, comparable within an allelic series), the binding signal (ALX3 [2]) is reported as 7.85 upbm affinity estimate (log intensity, higher = more binding, comparable within an allelic series) and the binding signal (ALX3 [3]) is reported as 7.89 upbm affinity estimate (log intensity, higher = more binding, comparable within an allelic series). For the same sequence, the binding signal (ALX3 [4]) was 7.88 upbm affinity estimate (log intensity, higher = more binding, comparable within an allelic series) and the binding signal (ALX3 [5]) was 7.8 upbm affinity estimate (log intensity, higher = more binding, comparable within an allelic series).
